Experimental data from paper PMC7862700, “An all-to-all approach to the identification of sequence-specific readers for epigenetic DNA modifications on cytosine”.

Tests used:
Assay in all cases: DAPPL (digital affinity profiling via proximity ligation, sequencing); 10 mM Tris-HCl pH 7.5, 50 mM NaCl, 1 mM DTT, 4% glycerol, room temperature, 30 min; GST-TFs on glutathione beads, 16-mer random dsDNA library, 0.1% formaldehyde crosslink after washing; high values mean tight binding
Conditions in all cases: protein: recombinant; tags: N-terminal GST; dsDNA, one strand shown
FLI1 = target: T1, FLI1 (Homo sapiens, UniProt Q01543 1-452)
T1 sequence: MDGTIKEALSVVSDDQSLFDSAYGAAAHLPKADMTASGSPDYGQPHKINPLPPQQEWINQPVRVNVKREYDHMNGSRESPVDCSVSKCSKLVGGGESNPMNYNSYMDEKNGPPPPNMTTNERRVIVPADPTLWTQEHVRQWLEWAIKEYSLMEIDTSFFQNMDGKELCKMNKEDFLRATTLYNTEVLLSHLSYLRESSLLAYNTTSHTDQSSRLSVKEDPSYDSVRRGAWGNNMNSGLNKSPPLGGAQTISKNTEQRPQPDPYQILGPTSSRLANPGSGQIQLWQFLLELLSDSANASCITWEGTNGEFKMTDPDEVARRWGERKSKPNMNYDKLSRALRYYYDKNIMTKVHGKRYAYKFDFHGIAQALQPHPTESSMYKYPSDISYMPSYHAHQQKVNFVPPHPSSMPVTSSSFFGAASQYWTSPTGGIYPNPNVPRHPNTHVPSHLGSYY
Summary of the method: (§1)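 Binding signal is each hexamer's read frequency for a factor divided by its frequency in the tag-only sample. The factors were GST-fused human transcription factors from yeast, captured on glutathione beads, DNA-barcoded and pooled with that sample. Pools were incubated with 200 nmole of a random double-stranded 16-mer DNA library in Tris/NaCl/DTT/glycerol buffer at room temperature for 30 min, then washed, crosslinked with 0.1% formaldehyde, proximity-ligated with BsaI/T4 ligase (1 h, 37 °C), PCR-amplified and sequenced on an Illumina NextSeq500.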

ERG = target: T2, ERG (Homo sapiens, UniProt P11308 1-479)
T2 sequence: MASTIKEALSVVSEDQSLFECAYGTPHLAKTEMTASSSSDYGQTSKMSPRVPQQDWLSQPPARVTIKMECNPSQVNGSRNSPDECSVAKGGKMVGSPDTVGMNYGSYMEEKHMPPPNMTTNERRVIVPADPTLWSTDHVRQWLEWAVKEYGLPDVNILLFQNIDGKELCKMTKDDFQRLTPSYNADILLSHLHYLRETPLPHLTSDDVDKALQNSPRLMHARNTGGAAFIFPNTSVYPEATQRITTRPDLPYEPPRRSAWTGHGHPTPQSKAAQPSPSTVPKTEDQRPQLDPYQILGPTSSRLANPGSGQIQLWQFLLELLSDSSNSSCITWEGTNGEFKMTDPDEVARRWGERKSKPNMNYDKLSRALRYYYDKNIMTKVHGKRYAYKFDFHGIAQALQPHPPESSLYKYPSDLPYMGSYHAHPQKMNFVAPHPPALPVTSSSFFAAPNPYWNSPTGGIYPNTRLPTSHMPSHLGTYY
Summary of the method: as §1

EHF = target: T3, EHF (Homo sapiens, UniProt Q9NZC4 1-300)
T3 sequence: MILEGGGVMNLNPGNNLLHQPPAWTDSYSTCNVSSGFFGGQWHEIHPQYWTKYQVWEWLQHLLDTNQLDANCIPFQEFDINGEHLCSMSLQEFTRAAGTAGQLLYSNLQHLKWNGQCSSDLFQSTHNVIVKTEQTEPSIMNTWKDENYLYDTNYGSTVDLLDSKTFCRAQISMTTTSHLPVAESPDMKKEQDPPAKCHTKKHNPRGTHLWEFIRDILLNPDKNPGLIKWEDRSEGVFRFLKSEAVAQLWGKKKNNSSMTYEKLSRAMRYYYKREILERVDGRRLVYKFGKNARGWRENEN
Summary of the method: as §1

SPI1 = SPI1 (Homo sapiens, UniProt P17947 1-270)
Summary of the method: as §1

ELK3 = target: T4, ELK3 (Homo sapiens, UniProt P41970 1-407)
T4 sequence: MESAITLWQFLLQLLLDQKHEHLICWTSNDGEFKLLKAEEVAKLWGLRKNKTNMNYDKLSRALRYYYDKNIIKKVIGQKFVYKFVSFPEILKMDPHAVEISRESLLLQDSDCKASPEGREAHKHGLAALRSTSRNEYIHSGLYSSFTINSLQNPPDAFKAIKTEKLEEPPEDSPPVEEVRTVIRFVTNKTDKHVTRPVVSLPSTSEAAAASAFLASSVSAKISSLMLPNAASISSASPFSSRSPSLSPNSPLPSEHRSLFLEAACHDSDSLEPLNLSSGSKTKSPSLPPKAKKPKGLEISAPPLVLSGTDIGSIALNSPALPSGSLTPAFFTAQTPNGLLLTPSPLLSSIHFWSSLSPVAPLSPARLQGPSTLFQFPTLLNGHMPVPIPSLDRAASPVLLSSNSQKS
Summary of the method: as §1

SPIC = target: T5, SPIC (Homo sapiens, UniProt Q8N5J4 1-248)
T5 sequence: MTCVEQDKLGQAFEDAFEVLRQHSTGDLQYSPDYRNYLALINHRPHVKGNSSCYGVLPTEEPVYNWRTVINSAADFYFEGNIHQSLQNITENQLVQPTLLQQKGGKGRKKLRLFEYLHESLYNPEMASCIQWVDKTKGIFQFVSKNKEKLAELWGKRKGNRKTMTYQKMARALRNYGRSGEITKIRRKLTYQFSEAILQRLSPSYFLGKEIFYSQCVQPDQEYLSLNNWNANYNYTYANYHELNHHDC
Summary of the method: as §1

ELF4 = ELF4 (Homo sapiens, UniProt Q99607 1-663)
Summary of the method: as §1

ELK4 = target: T6, ELK4 (Homo sapiens, UniProt P28324-2 1-405)
T6 sequence: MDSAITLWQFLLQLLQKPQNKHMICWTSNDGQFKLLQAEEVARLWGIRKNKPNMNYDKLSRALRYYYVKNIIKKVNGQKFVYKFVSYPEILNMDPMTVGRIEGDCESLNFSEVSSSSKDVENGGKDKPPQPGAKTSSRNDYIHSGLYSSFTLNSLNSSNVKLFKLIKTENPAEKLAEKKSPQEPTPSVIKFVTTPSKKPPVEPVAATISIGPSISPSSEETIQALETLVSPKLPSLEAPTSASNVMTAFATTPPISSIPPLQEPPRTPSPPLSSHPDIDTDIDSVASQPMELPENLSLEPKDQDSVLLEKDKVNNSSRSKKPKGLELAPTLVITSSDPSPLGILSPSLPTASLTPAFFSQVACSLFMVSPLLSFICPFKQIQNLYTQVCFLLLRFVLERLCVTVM
Summary of the method: as §1

ELF3 = target: T7, ELF3 (Homo sapiens, UniProt P78545 1-371)
T7 sequence: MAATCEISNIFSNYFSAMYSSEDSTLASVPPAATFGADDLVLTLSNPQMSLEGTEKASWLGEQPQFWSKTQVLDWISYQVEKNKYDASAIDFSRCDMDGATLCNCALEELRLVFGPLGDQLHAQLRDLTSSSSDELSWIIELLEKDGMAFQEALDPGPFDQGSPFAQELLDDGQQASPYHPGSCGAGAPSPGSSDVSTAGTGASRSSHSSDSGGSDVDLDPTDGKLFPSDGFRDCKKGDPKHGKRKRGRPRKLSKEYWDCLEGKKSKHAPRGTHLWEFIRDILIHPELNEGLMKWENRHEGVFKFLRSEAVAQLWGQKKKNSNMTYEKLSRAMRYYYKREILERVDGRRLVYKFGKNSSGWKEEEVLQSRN
Summary of the method: as §1

ETV1 = ETV1 (Homo sapiens, UniProt P50549 1-477)
Summary of the method: as §1

ERF = target: T8, ERF (Homo sapiens, UniProt P50548 1-548)
T8 sequence: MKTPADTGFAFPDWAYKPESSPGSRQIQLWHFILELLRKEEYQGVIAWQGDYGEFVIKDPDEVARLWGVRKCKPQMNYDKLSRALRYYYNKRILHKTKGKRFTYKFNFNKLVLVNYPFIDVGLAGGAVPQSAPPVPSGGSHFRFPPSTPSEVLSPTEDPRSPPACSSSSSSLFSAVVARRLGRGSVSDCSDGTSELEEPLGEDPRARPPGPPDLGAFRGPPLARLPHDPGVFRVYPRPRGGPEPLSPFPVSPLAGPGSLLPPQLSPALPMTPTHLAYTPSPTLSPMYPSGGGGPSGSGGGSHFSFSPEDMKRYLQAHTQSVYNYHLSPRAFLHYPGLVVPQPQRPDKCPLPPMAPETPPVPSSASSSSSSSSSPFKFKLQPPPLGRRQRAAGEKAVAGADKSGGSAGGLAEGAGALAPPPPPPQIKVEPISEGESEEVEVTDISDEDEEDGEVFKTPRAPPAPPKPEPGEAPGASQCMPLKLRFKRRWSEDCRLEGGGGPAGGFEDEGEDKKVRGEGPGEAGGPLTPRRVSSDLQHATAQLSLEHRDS
Summary of the method: as §1

SPDEF = target: T9, SPDEF (Homo sapiens, UniProt O95238 1-335)
T9 sequence: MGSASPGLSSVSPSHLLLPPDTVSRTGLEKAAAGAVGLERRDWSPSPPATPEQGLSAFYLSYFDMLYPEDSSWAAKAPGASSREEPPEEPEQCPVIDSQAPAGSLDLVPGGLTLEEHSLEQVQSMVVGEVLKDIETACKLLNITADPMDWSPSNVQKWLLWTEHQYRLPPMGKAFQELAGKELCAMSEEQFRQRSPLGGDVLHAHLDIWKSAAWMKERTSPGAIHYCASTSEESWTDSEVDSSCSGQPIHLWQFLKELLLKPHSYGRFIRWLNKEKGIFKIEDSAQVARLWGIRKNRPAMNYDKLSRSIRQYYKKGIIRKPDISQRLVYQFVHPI
Summary of the method: as §1

ETV7 = target: T10, ETV7 (Homo sapiens, UniProt Q9Y603 1-341)
T10 sequence: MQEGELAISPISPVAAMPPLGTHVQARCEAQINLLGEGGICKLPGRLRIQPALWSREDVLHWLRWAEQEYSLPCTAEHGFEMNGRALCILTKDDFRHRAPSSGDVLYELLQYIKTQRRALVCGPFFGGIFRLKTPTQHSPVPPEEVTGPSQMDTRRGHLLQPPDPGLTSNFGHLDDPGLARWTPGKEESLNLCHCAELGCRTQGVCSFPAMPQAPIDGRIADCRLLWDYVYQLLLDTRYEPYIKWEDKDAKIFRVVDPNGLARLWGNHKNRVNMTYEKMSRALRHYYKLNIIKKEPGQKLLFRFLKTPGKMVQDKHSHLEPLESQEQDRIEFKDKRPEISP
Summary of the method: as §1

ETV6 = ETV6 (Homo sapiens, UniProt P41212 1-452)
Summary of the method: as §1

ELF4, sequence (Q99607 whole entry): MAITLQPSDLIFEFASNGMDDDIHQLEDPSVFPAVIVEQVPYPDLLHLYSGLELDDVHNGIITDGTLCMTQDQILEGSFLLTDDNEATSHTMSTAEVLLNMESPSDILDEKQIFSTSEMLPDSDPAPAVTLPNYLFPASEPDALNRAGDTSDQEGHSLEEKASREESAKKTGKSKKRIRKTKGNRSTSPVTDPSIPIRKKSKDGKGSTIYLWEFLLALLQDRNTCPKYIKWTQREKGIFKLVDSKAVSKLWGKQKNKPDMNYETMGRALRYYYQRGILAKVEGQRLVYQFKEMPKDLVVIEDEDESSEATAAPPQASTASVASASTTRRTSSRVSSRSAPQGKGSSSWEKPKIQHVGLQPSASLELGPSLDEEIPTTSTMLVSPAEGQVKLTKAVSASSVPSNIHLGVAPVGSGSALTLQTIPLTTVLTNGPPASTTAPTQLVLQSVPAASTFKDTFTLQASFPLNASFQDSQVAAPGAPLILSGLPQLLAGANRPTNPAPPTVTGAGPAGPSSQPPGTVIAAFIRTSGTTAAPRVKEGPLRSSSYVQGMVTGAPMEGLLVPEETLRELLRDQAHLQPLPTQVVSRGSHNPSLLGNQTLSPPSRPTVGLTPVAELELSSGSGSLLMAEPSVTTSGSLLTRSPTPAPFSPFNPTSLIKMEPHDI
ETV1, sequence (P50549 whole entry): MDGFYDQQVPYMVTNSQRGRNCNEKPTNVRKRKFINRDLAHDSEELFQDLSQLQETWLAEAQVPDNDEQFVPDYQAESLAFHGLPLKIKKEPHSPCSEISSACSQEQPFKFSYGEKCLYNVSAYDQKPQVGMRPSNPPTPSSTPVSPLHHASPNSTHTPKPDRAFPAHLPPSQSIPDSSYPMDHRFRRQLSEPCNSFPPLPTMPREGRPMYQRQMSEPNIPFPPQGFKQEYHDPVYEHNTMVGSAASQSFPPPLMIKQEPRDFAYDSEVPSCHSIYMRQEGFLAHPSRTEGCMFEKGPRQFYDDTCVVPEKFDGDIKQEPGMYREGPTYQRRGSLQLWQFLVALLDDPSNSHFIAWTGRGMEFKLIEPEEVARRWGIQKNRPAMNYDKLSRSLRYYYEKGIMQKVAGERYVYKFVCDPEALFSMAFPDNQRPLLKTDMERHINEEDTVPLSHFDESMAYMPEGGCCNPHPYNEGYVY
ETV6, sequence (P41212 whole entry): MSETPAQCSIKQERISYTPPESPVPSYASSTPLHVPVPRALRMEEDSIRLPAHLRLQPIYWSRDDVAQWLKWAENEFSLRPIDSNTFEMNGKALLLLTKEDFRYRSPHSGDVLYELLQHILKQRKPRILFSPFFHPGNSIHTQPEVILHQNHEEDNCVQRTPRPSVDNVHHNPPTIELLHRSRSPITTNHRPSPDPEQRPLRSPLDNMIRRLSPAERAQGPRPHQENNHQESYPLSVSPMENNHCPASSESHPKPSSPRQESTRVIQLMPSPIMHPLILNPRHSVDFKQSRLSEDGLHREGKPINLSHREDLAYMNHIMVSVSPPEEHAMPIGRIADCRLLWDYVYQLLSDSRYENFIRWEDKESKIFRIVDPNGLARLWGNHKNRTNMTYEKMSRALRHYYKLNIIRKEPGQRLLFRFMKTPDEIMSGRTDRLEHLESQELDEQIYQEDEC

Question: For GTCACG, which binding signal (FLI1) is on record?
Answer: 1.09 fold enrichment (6-mer frequency, TF over GST control)

Question: What about the binding signal (ERG) of the same sequence?
Answer: 1.06 fold enrichment (6-mer frequency, TF over GST control)

Question: And the binding signal (EHF)?
Answer: 1.07 fold enrichment (6-mer frequency, TF over GST control)

Question: And the binding signal (SPI1)?
Answer: 1.05 fold enrichment (6-mer frequency, TF over GST control)

Question: And the binding signal (ELK3)?
Answer: 1.02 fold enrichment (6-mer frequency, TF over GST control)

Question: And the binding signal (SPIC)?
Answer: 1.04 fold enrichment (6-mer frequency, TF over GST control)

Question: What about the binding signal (ELF4) of the same sequence?
Answer: 1.07 fold enrichment (6-mer frequency, TF over GST control)

Question: And the binding signal (ELK4)?
Answer: 1.08 fold enrichment (6-mer frequency, TF over GST control)

Question: And the binding signal (ELF3)?
Answer: 1.02 fold enrichment (6-mer frequency, TF over GST control)

Question: What about the binding signal (ETV1) of the same sequence?
Answer: 1.1 fold enrichment (6-mer frequency, TF over GST control)

Question: And the binding signal (ERF)?
Answer: 1.08 fold enrichment (6-mer frequency, TF over GST control)

Question: And the binding signal (SPDEF)?
Answer: 1.02 fold enrichment (6-mer frequency, TF over GST control)

Question: And the binding signal (ETV7)?
Answer: 1.04 fold enrichment (6-mer frequency, TF over GST control)

Question: And the binding signal (ETV6)?
Answer: 1.04 fold enrichment (6-mer frequency, TF over GST control)
